Compound activity: PubChem BioAssay, several laboratories
Hits are enriched below; roughly 2.6% of the tested compounds scored in any of these assays.
TROY signal inh – inhibitors of TROY-dependent NF-kB signaling | Q293 LMP1-TROYcd NF-kB luciferase reporter, 4 h | inhibition, % at 10 µM | 0.98% of 360,000 active | AID 1347056;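 active = compounds whose plate-normalised and pattern-corrected inhibition of the luciferase reporter signal at the single screening dose is 50% or more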
LGR2 inh – blocks bursicon-induced cAMP signaling via Drosophila LGR2; inhibition, % at 9.99 µM; AID 720647; HEK293 LGR2, CRE-luciferase, bursicon-stimulated, 4 h; 0.35% of 380,000 active;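 active = drop in luminescence signal, shown as inhibition above about 50% in the replicate tests, limit read from the data, passing the limit was not always enough; inconclusive = probably only some replicates passing the limit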;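 also: agonist challenge used bursicon conditioned medium at about half maximal strength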
EBV LMP1 NFkB – reduces LMP1-driven NF-kappaB luciferase signal. LMP1-induced NF-kappaB luciferase reporter cells, luminescence. inhibition, % at 12.5 µM. 0.69% of 350,000 active; in the data active = inhibition above about 41%; inconclusive = no clear call, values can overlap the other calls;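 also: 0% = neutral control wells and 100% = reference inhibitor control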
EWS-Fli inh – inhibitors of EWS/Fli oncoprotein transcriptional activity; AID 651661; inhibition, % at 12.6 µM; 0.67% of 350,000 active; A673 NR0B1-luciferase reporter, viability-normalised;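 active = mean inhibition of at least 50% after viability correction, with every replicate also passing that limit; inconclusive = mean reaches 50% but only one of two replicates passes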;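 also: firefly luciferase signal divided by Alamar Blue viability fluorescence both relative to DMSO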
TWEAK-Fn14 inh – TWEAK-Fn14 signaling inhibition | TWEAK-stimulated Fn14 reporter cells, luciferase luminescence, 8 h | inhibition, % at 10 µM | 2% of 360,000 active; in the data active = inhibition above about 50%
* hit, by the source's call; ? = inconclusive; nt = no result shown.

SMILES	TROY signal inh	LGR2 inh	EBV LMP1 NFkB	EWS-Fli inh	TWEAK-Fn14 inh
Cc1nn(-c2ccc(F)cc2)c(Cl)c1/C=N/NC(=O)c1cccc(S(=O)(=O)N2CCCC2)c1	35.2	0.0	9.5	-0.2	-4.8
O=c1[nH]cnc2c1ncn2[C@@H]1O[C@H](COS(=O)(=O)O)[C@@H](O)[C@H]1O	-5.0	-7.9	-2.2	-6.8	-5.1
CCCn1nc([N+](=O)[O-])c(C(C#N)c2nc3ccccc3s2)c(Cl)c1=O (configuration not stated)	45.8	26.3	-1.9	nt	77.4*
Oc1ccc(Nc2nc(-c3ccc4ccccc4c3)cs2)cc1	8.9	nt	-255.1	nt	75.9*
CC(C)NC(=O)Nc1ccc2c(c1)C(=O)N([C@H](C)CO)C[C@@H](C)[C@H](CN(C)Cc1ccc(Oc3ccccc3)cc1)O2	nt	-23.1	nt	11.2	nt
Cc1nn(C)c2ncc(C(=O)c3ccccc3O)cc12	-19.8	-3.8	3.0	-1.7	10.2
CCc1ccc2oc(-c3cc(N)ccc3O)nc2c1	44.9	nt	-62.6	nt	40.4
Cc1ccc(-c2nnc(Nc3ccccc3)o2)cc1	65.5*	89.8*	36.1	62.7*	93.7*
CCc1ccc(C(=O)Nc2ccc(OC)c(S(=O)(=O)N3CCOCC3)c2)cc1	4.1	4.6	-4.6	3.0	28.5
Cc1ccc(C)c(-n2c3nc(=O)[nH]c(=O)c-3cc3cc([N+](=O)[O-])ccc32)c1	31.3	25.7	16.8	70.2*	23.9
CN1C(=O)c2cc(NC(=O)C3CC3)ccc2OC[C@H]2O[C@H](CC(=O)NCc3ccccc3F)CC[C@@H]21	nt	19.7	nt	5.5	nt
CCC(=O)Nc1ccc2c(c1)OC[C@@H](C)N(CCc1ccccc1)C[C@H](C)[C@H](OC)CN(C)C2=O	nt	-0.5	nt	-5.1	nt
COc1cccc(C(=O)/C=C/c2ccc(OCC#N)c(OC)c2)c1	0.7	20.9	6.5	nt	83.8*
CC1Cc2cc(/C(O)=C3/C(=O)C(=O)N(Cc4ccco4)C3c3cccs3)ccc2O1 (configuration not stated)	64.8*	nt	-7.7	nt	65.5*
Cc1ccc(S(=O)(=O)Nc2ccc(NC(=O)Nc3cccc(C(F)(F)F)c3)cc2)cc1	40.7	13.7	-5.7	12.7	85.9*
Cc1ccccc1Nc1c(-c2ccccn2)nc2ccccn12	29.0	49.8	-1.6	51.6*	-36.6
C[C@@H]1CN([C@@H](C)CO)S(=O)(=O)c2ccc(C#Cc3ccncc3)cc2O[C@@H]1CN(C)C	nt	-10.4	nt	-3.8	nt
CN(C)Cc1cc(C(C)(C)C)cc(N2CCOCC2)c1O	-2.3	-3.9	68.4*	3.1	4.8
O=[N+]([O-])c1nn(-c2ccc3c(c2)OCCO3)n(O)c1=Nc1ccccc1	88.2*	22.3	75.3*	74.1*	103.9*
Cc1ccc(-c2nnc(-c3ccccc3)c(-c3ccccc3)n2)cc1	-17.6	7.4	-0.8	1.2	-3.8
O=C(Cc1ccccc1)N1C[C@H]2[C@@H](c3ccccc31)[C@@H](CO)N2C(=O)Cc1ccccc1	nt	-12.1	nt	5.9	nt
NC(=O)c1ccsc1NC(=O)c1ccc2c(c1)CCCC2	19.7	62.6*	-69.2	11.0	48.5
COCC#Cc1ccc2c(c1)O[C@@H](CN(C)C(C)=O)[C@H](C)CN([C@@H](C)CO)S2(=O)=O	nt	-2.2	nt	-1.3	nt
NC1=NC(=O)/C(=C/c2ccc(Br)cc2)S1	-27.4	-4.0	74.3*	-22.7	-20.8
C[C@H]1CN([C@@H](C)CO)C(=O)Cc2cc(NC(=O)CCCCCC(=O)Nc3ccccc3N)ccc2O[C@H]1CN(C)C(=O)NC1CCCCC1	nt	7.3	nt	-1.2	nt
SMILES	TROY signal inh	LGR2 inh	EBV LMP1 NFkB	EWS-Fli inh	TWEAK-Fn14 inh
C/C=C/c1ccc2c(c1)O[C@@H](CN(C)C(=O)NCCC)[C@H](C)CN([C@@H](C)CO)S2(=O)=O	nt	2.5	nt	-6.0	nt
CCN(CC)c1ccc(/C=N\NC(N)=O)cc1	-25.3	-13.1	-0.5	12.3	1.8
CN(C)CC(=O)N1C[C@@H]2N[C@H](C1)C2c1ccc(-c2ccccc2F)cc1 (some centres not stated)	nt	-9.6	nt	-17.3	nt
CCCNC(=O)N1CCC2(CC1)CN(S(C)(=O)=O)[C@@H](CO)c1c2c2ccc(OC)cc2n1C	nt	-8.9	nt	-6.6	nt
O=C(Nc1ccc(-c2nc3cc(Cl)ccc3o2)cc1)C1CCCO1 (configuration not stated)	9.9	nt	-30.0	nt	50.2*
Cc1cccc(C)c1Nc1nc2ccccc2o1	8.4	nt	64.3*	-2.8	6.8
Cc1ccc(NC(=O)c2noc3c2CCc2ccccc2-3)cc1	-38.2	nt	-41.9	nt	-13.5
CC1(C)Oc2ccc(NC(=O)C3COc4ccccc4O3)cc2O1 (configuration not stated)	54.5*	nt	-7.2	nt	41.7
CCn1c(CCNC(=O)c2ccc(OC)cc2)nnc1SCc1ccc(Cl)cc1Cl	62.7*	13.1	66.1*	nt	11.8
CC1CCN(CC2C(=O)O[C@@H]3C[C@@]4(C)CCC[C@H](C)C4=C[C@H]23)CC(C)(C)C1 (some centres not stated)	27.9	38.7	9.3	1.9	55.1*
C[C@H]1CN([C@@H](C)CO)C(=O)c2cc(Br)cnc2O[C@@H]1CN(C)Cc1ccccc1	nt	-1.0	nt	3.9	nt
Cc1ccc(S(=O)(=O)Nc2ccc3c(c2)CC(=O)N([C@H](C)CO)C[C@H](C)[C@@H](CN(C)C(=O)Nc2ccc(C(F)(F)F)cc2)O3)cc1	nt	-0.9	nt	7.4	nt
COc1cccc(-c2nc3n(n2)C(c2cccs2)C(C(=O)Nc2cccnc2)=C(C)N3)c1 (configuration not stated)	-10.8	10.9	49.5*	-2.4	-11.1
COC(=O)C[C@H]1CC[C@@H]2[C@@H](COc3ccc(NC(=O)Nc4cccc(Cl)c4)cc3C(=O)N2C)O1	nt	31.3	nt	-8.9	nt
COc1cccc(NC(=O)C[C@H]2CC[C@@H]3[C@@H](COc4ccc(NC(=O)C5CCC5)cc4C(=O)N3C)O2)c1	nt	4.5	nt	-1.1	nt
Cc1csc(NC(=O)c2cn3ccccc3n2)n1	61.5*	88.9*	67.6*	72.8*	90.7*
O=C(Nc1ccc(Cl)c(C(F)(F)F)c1)NC1CC2CCCC(C1)N2Cc1ccccc1 (configuration not stated)	nt	82.2*	nt	17.9	nt
C[C@H](CO)N1C[C@H](C)[C@H](CN(C)Cc2ccc(C(=O)O)cc2)OCCCC[C@H](C)Oc2ccc(NC(=O)Nc3ccc4c(c3)OCO4)cc2C1=O	nt	19.9	nt	-18.4	nt
COc1ccc(Cl)cc1-c1cc(C(=O)NCc2cc(C(F)(F)F)cc(C(F)(F)F)c2)[nH]n1	28.2	3.0	nt	0.5	2.4
CN(C)C(=O)c1ccc(-c2ccc([C@@H]3[C@@H](CO)N4C(=O)CN(C(=O)C5CC5)C[C@@H]34)cc2)cc1	nt	-4.2	nt	4.8	nt
CCN(CC)C(=O)C1CCCN(c2ccc([N+](=O)[O-])cc2[N+](=O)[O-])C1 (configuration not stated)	-26.4	21.2	52.4*	-6.6	0.0
COc1ccc(S(=O)(=O)Nc2ccc3c(c2)C(=O)N([C@H](C)CO)C[C@H](C)[C@@H](CN(C)S(=O)(=O)c2ccccc2)OCCCC[C@H](C)O3)cc1	nt	-6.3	nt	2.2	nt
Cc1csc(NC(=O)c2cnc3ccccc3n2)n1	25.2	58.4*	17.0	57.6*	52.2*
Cc1ccc(NC(=O)c2ccc(OC(F)(F)F)cc2)cc1S(=O)(=O)N(C)C	12.6	-4.1	12.1	nt	51.7*
